# Experimental data reported in the supplement of paper PMC6763611.
# Tested on: Plasmodium falciparum NF54
# Assay: growth inhibition relative to untreated control; higher = more inhibition
# Details: 72 h
# Procedure, shortened: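 P. falciparum NF54 ring stages (1% hematocrit, 1% parasitemia, 100 μL/well in 96-well half-area dark plates) were exposed for 72 h at 37 °C to single 5 μM or 1 μM doses of Pathogen Box compounds. The medium was minimal RPMI or minimal RPMI plus chorismate end-products (2.2 μM folate, 7.3 μM pABA, 7.3 μM pHBA, 111 μM tyrosine, 90 μM phenylalanine, tryptophan). Growth inhibition was read by SYBR Green, normalised to untreated controls, with uninfected erythrocytes as background.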
# [1] = 1 µM, MM + chorismate end-products (CM screening medium)
# [2] = 5 µM, MM + chorismate end-products (CM screening medium)
compound,measurement,setting,value
Cn1c(=O)c2c(S(C)(=O)=O)snc2n(C)c1=O,growth inhibition,[1],23.6%
same,growth inhibition,"1 µM, minimal medium (MM)",5.49%
same,growth inhibition,[2],37.3%
same,growth inhibition,"5 µM, minimal medium (MM)",23.5%
O=C(Cn1ccnc1[N+](=O)[O-])NCc1ccccc1,growth inhibition,[1],20.5%
same,growth inhibition,"1 µM, minimal medium (MM)",< 0%
same,growth inhibition,[2],0.641%
same,growth inhibition,"5 µM, minimal medium (MM)",< 0%
CCc1cc(=O)n(C)c(SC(C)C(=O)Nc2ccc(F)cc2)n1 (stereo not drawn),growth inhibition,[1],< 0%
same,growth inhibition,"1 µM, minimal medium (MM)",2.62%
same,growth inhibition,[2],96.9%
same,growth inhibition,"5 µM, minimal medium (MM)",94.5%
COCC(C)NC(=O)CSc1ncnc2sc(-c3ccccc3)cc12 (stereo not drawn),growth inhibition,[1],11.3%
same,growth inhibition,"1 µM, minimal medium (MM)",< 0%
same,growth inhibition,[2],< 0%
same,growth inhibition,"5 µM, minimal medium (MM)",< 0%
CCOC(=O)c1noc(N)c1-c1ccccc1,growth inhibition,[1],59.8%
same,growth inhibition,"1 µM, minimal medium (MM)",12.2%
same,growth inhibition,[2],44.4%
same,growth inhibition,"5 µM, minimal medium (MM)",0.705%
O=C(Nc1ccccc1)c1ccc(-c2cc3ccncc3cc2OC2CCNCC2)s1,growth inhibition,[1],98.5%
same,growth inhibition,"1 µM, minimal medium (MM)",> 100%
same,growth inhibition,[2],96.1%
same,growth inhibition,"5 µM, minimal medium (MM)",94.6%
Cc1nc(-c2cccc(NCc3ccccc3)c2)[nH]c1C,growth inhibition,[1],63.5%
same,growth inhibition,"1 µM, minimal medium (MM)",35.9%
same,growth inhibition,[2],93.4%
same,growth inhibition,"5 µM, minimal medium (MM)",94.7%
Cc1ccc(Oc2ccc(NC(=O)CNc3ccccc3N3CCCC3=O)cc2)cc1,growth inhibition,[1],85.2%
same,growth inhibition,"1 µM, minimal medium (MM)",87.4%
same,growth inhibition,[2],98.3%
same,growth inhibition,"5 µM, minimal medium (MM)",91.8%
Nc1ccc2ncnc(Nc3ccc(OCc4cccc(F)c4)c(Cl)c3)c2c1,growth inhibition,[1],61.9%
same,growth inhibition,"1 µM, minimal medium (MM)",24.6%
same,growth inhibition,[2],99.7%
same,growth inhibition,"5 µM, minimal medium (MM)",95.7%
CNC1C(OC2C(OC3C(O)C(O)C(N=C(N)N)C(O)C3N=C(N)N)OC(C)C2(O)C=O)OC(CO)C(O)C1O (stereo not drawn),growth inhibition,[1],20.4%
same,growth inhibition,"1 µM, minimal medium (MM)",29.2%
same,growth inhibition,[2],< 0%
same,growth inhibition,"5 µM, minimal medium (MM)",8.51%
NC(=O)c1cc(Br)ccc1OCCOc1ccccc1,growth inhibition,[1],14.5%
same,growth inhibition,"1 µM, minimal medium (MM)",< 0%
same,growth inhibition,[2],28.6%
same,growth inhibition,"5 µM, minimal medium (MM)",< 0%
O=C(NCCc1ccccc1)c1cc(-c2cccnc2)cnc1NCC1CC1,growth inhibition,[1],77.5%
same,growth inhibition,"1 µM, minimal medium (MM)",> 100%
same,growth inhibition,[2],59.2%
same,growth inhibition,"5 µM, minimal medium (MM)",47%
Cc1cc(C)n(-c2ccc(NC(=O)C3CCN(Cc4cnc(C)s4)CC3)cc2)n1,growth inhibition,[1],31%
same,growth inhibition,"1 µM, minimal medium (MM)",27.5%
same,growth inhibition,[2],43.6%
same,growth inhibition,"5 µM, minimal medium (MM)",10.6%
CNC(=O)CNc1nc(-c2ccccn2)nc2scc(-c3ccccc3)c12,growth inhibition,[1],8.9%
same,growth inhibition,"1 µM, minimal medium (MM)",9.62%
same,growth inhibition,[2],61.2%
same,growth inhibition,"5 µM, minimal medium (MM)",37.3%
Cc1ccc(S(=O)(=O)Nc2ccc(CN3CCN(C(=O)c4cccc(C#N)c4)CC3)cc2)cc1,growth inhibition,[1],5.22%
same,growth inhibition,"1 µM, minimal medium (MM)",5.35%
same,growth inhibition,[2],42.7%
same,growth inhibition,"5 µM, minimal medium (MM)",< 0%
COC(=O)c1c(NC(=O)c2c(F)c(F)c(F)c(F)c2F)sc2c1CCCCC2,growth inhibition,[1],26.9%
same,growth inhibition,"1 µM, minimal medium (MM)",25.7%
same,growth inhibition,[2],< 0%
same,growth inhibition,"5 µM, minimal medium (MM)",< 0%
O=C1[C@@H](Oc2ccccc2)[C@@H](c2ccc(Cl)cc2)N1CCn1cnc2c(NCc3ccccc3)ncnc21,growth inhibition,[1],< 0%
same,growth inhibition,"1 µM, minimal medium (MM)",22.4%
same,growth inhibition,[2],< 0%
same,growth inhibition,"5 µM, minimal medium (MM)",7.4%
CNC(=O)c1nn(C)c2c1C(C)(C)Cc1cnc(Nc3ccc(N4CCN(C)CC4)cc3)nc1-2,growth inhibition,[1],64.5%
same,growth inhibition,"1 µM, minimal medium (MM)",73.6%
same,growth inhibition,[2],88%
same,growth inhibition,"5 µM, minimal medium (MM)",87.2%
CC1=NN(c2nc3ccccc3s2)C(=O)C1Cc1cccc2ccccc12 (stereo not drawn),growth inhibition,[1],< 0%
same,growth inhibition,"1 µM, minimal medium (MM)",0.985%
same,growth inhibition,[2],< 0%
same,growth inhibition,"5 µM, minimal medium (MM)",< 0%
CS(=O)(=O)N1CCC(Cn2nc(Cc3cccc4ccccc34)c3c(N)ncnc32)CC1,growth inhibition,[1],41.5%
same,growth inhibition,"1 µM, minimal medium (MM)",< 0%
same,growth inhibition,[2],42.7%
same,growth inhibition,"5 µM, minimal medium (MM)",17.6%
O=C(NC1CC1)c1ccc(N2CCOc3ccc(Cl)cc32)s1,growth inhibition,[1],91%
same,growth inhibition,"1 µM, minimal medium (MM)",82.1%
same,growth inhibition,[2],95.1%
same,growth inhibition,"5 µM, minimal medium (MM)",91.5%
CC1CS(=O)(=O)CCN1/N=C/c1ccc([N+](=O)[O-])o1 (stereo not drawn),growth inhibition,[1],< 0%
same,growth inhibition,"1 µM, minimal medium (MM)",0.769%
same,growth inhibition,[2],< 0%
same,growth inhibition,"5 µM, minimal medium (MM)",< 0%
CC(C)(C)C(=O)N(CCCCCCN1C[C@H](O)[C@@H](O)[C@H](O)[C@H]1CO)C1CCCCCC1,growth inhibition,[1],28.4%
same,growth inhibition,"1 µM, minimal medium (MM)",< 0%
same,growth inhibition,[2],< 0%
same,growth inhibition,"5 µM, minimal medium (MM)",< 0%
CC(=O)N(CCN(C(=O)c1ccc(F)cc1)c1ccccc1)c1ccccc1,growth inhibition,[1],< 0%
same,growth inhibition,"1 µM, minimal medium (MM)",< 0%
same,growth inhibition,[2],20.2%
same,growth inhibition,"5 µM, minimal medium (MM)",< 0%
O=C(Nc1ccccc1-c1nc2c(C(=O)O)cccc2o1)c1ccccc1,growth inhibition,[1],< 0%
same,growth inhibition,"1 µM, minimal medium (MM)",0.353%
same,growth inhibition,[2],< 0%
same,growth inhibition,"5 µM, minimal medium (MM)",< 0%
CC(C)(C)OC(=O)N1CCN(c2nccc(-c3ccc(-c4ccc(Cl)cc4)s3)n2)CC1,growth inhibition,[1],< 0%
same,growth inhibition,"1 µM, minimal medium (MM)",2.86%
same,growth inhibition,[2],64.1%
same,growth inhibition,"5 µM, minimal medium (MM)",11.6%
COc1cccc2c(C)nc(N=C(N)N)nc12,growth inhibition,[1],70.2%
same,growth inhibition,"1 µM, minimal medium (MM)",71.3%
same,growth inhibition,[2],92.4%
same,growth inhibition,"5 µM, minimal medium (MM)",89.2%
CN1CCCC1CCO[C@](C)(c1ccccc1)c1ccc(Cl)cc1 (stereo partly drawn),growth inhibition,[1],96.4%
same,growth inhibition,"1 µM, minimal medium (MM)",94.5%
same,growth inhibition,[2],98%
same,growth inhibition,"5 µM, minimal medium (MM)",93.3%
c1csc(-c2cnc3sc(NCC4CCOCC4)nn23)c1,growth inhibition,[1],60.9%
same,growth inhibition,"1 µM, minimal medium (MM)",68.8%
same,growth inhibition,[2],> 100%
same,growth inhibition,"5 µM, minimal medium (MM)",95%
Nc1nccc2ccc(Oc3ccncc3)cc12,growth inhibition,[1],73.9%
same,growth inhibition,"1 µM, minimal medium (MM)",64%
same,growth inhibition,[2],68.2%
same,growth inhibition,"5 µM, minimal medium (MM)",60.1%
COc1ccc(Oc2ccc([C@@H](C)N(C)c3ncc4c(N)nc(N)nc4n3)cc2)cc1,growth inhibition,[1],13.7%
same,growth inhibition,"1 µM, minimal medium (MM)",< 0%
same,growth inhibition,[2],> 100%
same,growth inhibition,"5 µM, minimal medium (MM)",89.1%
c1ccc(Oc2ccc(-c3cc(CN4CCOCC4)[nH]n3)cc2)cc1,growth inhibition,[1],0.894%
same,growth inhibition,"1 µM, minimal medium (MM)",< 0%
same,growth inhibition,[2],< 0%
same,growth inhibition,"5 µM, minimal medium (MM)",11.1%
Cc1ccc(S(=O)(=O)n2cc(-c3ccnc(N)c3)c3cc(Br)cnc32)cc1,growth inhibition,[1],95.2%
same,growth inhibition,"1 µM, minimal medium (MM)",> 100%
same,growth inhibition,[2],97.8%
same,growth inhibition,"5 µM, minimal medium (MM)",95.2%
Cc1ccc2c(c1C)NC(=O)C21NN=C(c2ccccc2)S1 (stereo not drawn),growth inhibition,[1],95.4%
same,growth inhibition,"1 µM, minimal medium (MM)",89.4%
same,growth inhibition,[2],98.3%
same,growth inhibition,"5 µM, minimal medium (MM)",89.8%
CCOc1ccc2cc(-c3nn(C(C)(C)C)c(N)c3C(N)=O)cnc2c1,growth inhibition,[1],11%
same,growth inhibition,"1 µM, minimal medium (MM)",18.1%
same,growth inhibition,[2],3.3%
same,growth inhibition,"5 µM, minimal medium (MM)",< 0%
O=C(c1[nH]nc2c1CCCC2)N1CCN(Cc2ccc3c(c2)OCO3)CC1,growth inhibition,[1],< 0%
same,growth inhibition,"1 µM, minimal medium (MM)",13%
same,growth inhibition,[2],< 0%
same,growth inhibition,"5 µM, minimal medium (MM)",< 0%
CC(C)(C(=O)Nc1ccc(F)cc1)n1cc(-c2ccccc2F)cn1,growth inhibition,[1],0.0824%
same,growth inhibition,"1 µM, minimal medium (MM)",< 0%
same,growth inhibition,[2],5%
same,growth inhibition,"5 µM, minimal medium (MM)",15.7%
